Reference: PubChem BioAssay (Tox21)
Records with an inconclusive call do not appear. Where a call stands in place of a potency, no number is given. A number with no mark means an inactive call. Active and inactive are the calls of the source. Calls come from the whole dose curve; as a rule, active = well fitted curve in the direction sought with a large enough effect in the repeat runs; inconclusive = weak or mixed curves; inactive = no such curve, though single readings can be large; an effect the other way counts as inactive or inconclusive.

Legend:
[1] = target: Cytochrome P450 1A2 (Homo sapiens) (UniProt P05177); assay: Cytochrome P450 Family 1 Subfamily A Member 2 (CYP1A2) small molecule antagonists: luciferase reporter qHTS assay (AID 1671199); conditions: P450-Glo CYP1A2 enzyme, luciferin luminescence, 1 h; series mostly up to 115 µM
Summary of the method: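 Signal from luciferin formed by CYP1A2 from a proluciferin substrate is read as luminescence, expressed in relative luminescence units. Compounds sit with enzyme 10 min, NADPH-driven reaction runs 1 h, all at room temperature.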

[2] = target: Voltage-gated inwardly rectifying potassium channel KCNH2 (Homo sapiens) (UniProt Q12809); assay: Human Ether-a-go-go-Related Gene (hERG) channel small molecule antagonists: fluorescence cell-based qHTS assay (AID 1671200); conditions: hERG-U2OS cells, FluxOR thallium flux fluorescence; series mostly up to 76.8 µM;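 for activity change, negative = inhibition: hERG-expressing U2OS cells given a thallium stimulus after FluxOR II dye loading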
Summary of the method: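 Read-out: thallium influx as a surrogate for potassium, tracked as fluorescence (480 nm ex/540 nm em) every second for 2 min after Stimulus Buffer addition in dye-loaded hERG-U2OS cells.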

[3] = target: Cytochrome P450 3A4 (Homo sapiens) (UniProt P08684); assay: Cytochrome P450 Family 3 Subfamily A Member 4 (CYP3A4) small molecule antagonists: luciferase reporter qHTS assay (AID 1671201); conditions: P450-Glo CYP3A4 enzyme, luciferin luminescence, 1 h; series mostly up to 115 µM
Summary of the method: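 Luminescent readout (RLU) proportional to CYP3A4 activity, from luciferin generated off a proluciferin substrate. Enzyme–substrate mix plus compound 10 min at room temp, NADPH regeneration 1 h, detection reagent 20 min.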
Note: nearly all actives have a fitted effect of over 50% in size.
Potency is the fitted concentration of half-maximal effect.

Voltage-gated inwardly rectifying potassium channel KCNH2 (Homo sapiens), sequence (Q12809 whole entry, looked up): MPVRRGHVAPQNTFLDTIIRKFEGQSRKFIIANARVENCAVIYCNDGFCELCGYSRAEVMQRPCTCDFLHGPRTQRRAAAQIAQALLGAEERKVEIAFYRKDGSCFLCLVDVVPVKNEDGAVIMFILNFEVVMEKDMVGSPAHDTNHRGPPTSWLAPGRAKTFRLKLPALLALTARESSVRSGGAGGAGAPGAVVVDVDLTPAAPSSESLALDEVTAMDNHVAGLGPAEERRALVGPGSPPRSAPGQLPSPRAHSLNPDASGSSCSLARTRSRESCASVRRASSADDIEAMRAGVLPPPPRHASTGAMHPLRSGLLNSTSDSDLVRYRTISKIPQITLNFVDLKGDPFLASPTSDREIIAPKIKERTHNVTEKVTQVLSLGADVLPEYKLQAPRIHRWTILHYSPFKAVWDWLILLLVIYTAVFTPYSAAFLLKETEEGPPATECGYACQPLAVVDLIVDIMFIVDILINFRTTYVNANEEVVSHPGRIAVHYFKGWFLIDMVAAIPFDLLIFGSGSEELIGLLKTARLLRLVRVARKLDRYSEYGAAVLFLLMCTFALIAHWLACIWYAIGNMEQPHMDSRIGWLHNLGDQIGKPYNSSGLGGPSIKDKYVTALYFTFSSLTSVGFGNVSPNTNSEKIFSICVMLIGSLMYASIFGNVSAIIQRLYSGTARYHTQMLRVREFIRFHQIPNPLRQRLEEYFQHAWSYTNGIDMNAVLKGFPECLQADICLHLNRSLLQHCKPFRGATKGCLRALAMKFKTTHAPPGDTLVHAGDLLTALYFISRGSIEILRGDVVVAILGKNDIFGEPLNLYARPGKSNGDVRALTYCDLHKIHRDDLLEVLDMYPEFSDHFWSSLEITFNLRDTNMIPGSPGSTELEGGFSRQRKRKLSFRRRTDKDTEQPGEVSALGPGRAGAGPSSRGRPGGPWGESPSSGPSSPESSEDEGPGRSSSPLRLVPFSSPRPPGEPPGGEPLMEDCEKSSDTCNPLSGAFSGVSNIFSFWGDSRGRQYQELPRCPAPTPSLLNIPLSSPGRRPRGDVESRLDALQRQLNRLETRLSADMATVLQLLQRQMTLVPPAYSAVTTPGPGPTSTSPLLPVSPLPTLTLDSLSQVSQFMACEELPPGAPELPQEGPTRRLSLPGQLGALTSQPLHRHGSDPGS
Cytochrome P450 3A4 (Homo sapiens), sequence (P08684 whole entry, looked up): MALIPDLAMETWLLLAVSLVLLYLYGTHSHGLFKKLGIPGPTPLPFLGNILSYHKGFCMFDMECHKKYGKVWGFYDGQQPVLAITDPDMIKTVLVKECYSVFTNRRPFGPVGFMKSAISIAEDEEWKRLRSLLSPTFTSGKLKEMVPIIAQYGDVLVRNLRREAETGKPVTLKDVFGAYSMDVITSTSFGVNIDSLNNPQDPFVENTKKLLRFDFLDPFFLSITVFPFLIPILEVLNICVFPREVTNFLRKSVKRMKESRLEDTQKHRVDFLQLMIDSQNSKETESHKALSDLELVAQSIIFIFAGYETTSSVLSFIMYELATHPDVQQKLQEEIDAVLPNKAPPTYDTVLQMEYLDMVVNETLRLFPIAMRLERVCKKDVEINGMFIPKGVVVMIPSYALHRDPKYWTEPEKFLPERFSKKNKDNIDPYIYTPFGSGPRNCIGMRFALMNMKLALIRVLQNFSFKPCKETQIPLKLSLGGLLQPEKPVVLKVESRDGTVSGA
Cytochrome P450 1A2 (Homo sapiens), sequence (P05177 whole entry, looked up): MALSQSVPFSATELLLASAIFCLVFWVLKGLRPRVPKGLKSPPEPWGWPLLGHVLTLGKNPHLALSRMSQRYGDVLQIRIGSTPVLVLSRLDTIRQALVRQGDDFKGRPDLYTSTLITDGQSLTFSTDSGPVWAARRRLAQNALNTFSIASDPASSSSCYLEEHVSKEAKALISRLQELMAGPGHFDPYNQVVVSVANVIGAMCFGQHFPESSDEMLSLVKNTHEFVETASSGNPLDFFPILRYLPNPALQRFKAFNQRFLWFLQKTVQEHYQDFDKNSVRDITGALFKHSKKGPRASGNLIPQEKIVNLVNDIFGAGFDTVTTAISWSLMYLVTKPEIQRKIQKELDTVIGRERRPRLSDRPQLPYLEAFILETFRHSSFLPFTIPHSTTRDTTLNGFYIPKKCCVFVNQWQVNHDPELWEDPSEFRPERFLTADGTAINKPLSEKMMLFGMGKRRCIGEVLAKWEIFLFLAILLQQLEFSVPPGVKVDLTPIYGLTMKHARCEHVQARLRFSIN

## CCOCN(C(=O)CS(=O)(=O)O)c1c(C)cccc1CC
[1]
  Potency: inactive
[2]
  Potency: inactive

## CC1(C)C(=O)N(Br)C(=O)N1Br
[1]
  Potency: inactive
[2]
  Potency: inactive
[3]
  Potency: inactive

## Cc1c(-c2ccc(O)cc2)n(Cc2ccc(OCCN3CCCCCC3)cc2)c2ccc(O)cc12
[1]
  Potency: inactive

## CN1CCN(C2Cc3ccccc3Sc3ccc(Cl)cc32)CC1 (stereo not given)
[1]
  Potency: inactive
[2]
  Potency: 0.848 µM (active)

## C/C=C/C=N/NC(=O)c1ccncc1
[1]
  Potency: inactive
[2]
  Potency: inactive

## CCCCCCCC/C=C\CCCCCCCC(=O)NCc1ccc(O)c(OC)c1
[1]
  Potency: 15.5 µM (active)
[2]
  Potency: inactive

## Oc1cc2ccccc2cc1O
[1]
  Potency: 31.7 µM (active)
[2]
  Potency: inactive

## CCCCCCOc1ccc(O)cc1
[1]
  Potency: 39.9 µM (active)
[2]
  Potency: inactive

## CC(=O)OC(OC(C)=O)c1ccc([N+](=O)[O-])o1
[1]
  Potency: 45.6 µM (active)
[2]
  Potency: inactive
[3]
  Potency: inactive

## Cc1cccc(C)n1
[1]
  Potency: 39.9 µM (active)
[2]
  Potency: inactive
[3]
  Potency: inactive

## Cc1nc(Nc2ncc(C(=O)Nc3c(C)cccc3Cl)s2)cc(N2CCN(CCO)CC2)n1
[1]
  Potency: inactive
[2]
  Potency: inactive

## Cc1ccc(-n2[nH]c(C)c(N=Nc3cccc(-c4cccc(C(=O)O)c4)c3O)c2=O)cc1C
[1]
  Potency: inactive
[2]
  Potency: inactive
[3]
  Potency: inactive

## NC(=O)C(=O)N/N=C/c1ccc([N+](=O)[O-])o1
[1]
  Potency: inactive
[2]
  Potency: inactive
[3]
  Potency: inactive

## CC=O
[1]
  Potency: 37.2 µM (active)
[2]
  Potency: 4.57 µM (active)
[3]
  Potency: inactive

## CCN(CC)CCSC(=O)C(c1ccccc1)c1ccccc1
[1]
  Potency: 15.5 µM (active)
[2]
  Potency: 2.68 µM (active)

## CCNc1nc(NC(C)CC)nc(OC)n1 (stereo not given)
[1]
  Potency: 25.2 µM (active)
[2]
  Potency: inactive
[3]
  Potency: inactive

## CN(Cc1cc(Br)cc(Br)c1N)C1CCCCC1
[1]
  Potency: 32.3 µM (active)
[2]
  Potency: 10.7 µM (active)
[3]
  Potency: inactive

## O=C=NCc1cccc(CN=C=O)c1
[1]
  activity change, negative = inhibition: -18.9% [at 23.6 µM]
[2]
  activity change, negative = inhibition: 0.993% [at 15.8 µM]
[3]
  Potency: 4.25 µM (active)

## c1cc2c3c(c1)ccc1cccc(c13)C2
[1]
  Potency: 3.63 µM (active)
[2]
  Potency: inactive
[3]
  Potency: inactive

## CC(C)c1ccccc1N
[1]
  Potency: inactive
[2]
  Potency: inactive
[3]
  Potency: 28.3 µM (active)

## CC(NCCC(c1ccccc1)c1ccccc1)c1ccccc1 (stereo not given)
[1]
  Potency: inactive
[2]
  Potency: 1.69 µM (active)

## CC(C)=CCCC(C)CCOC(=O)C(C)C (stereo not given)
[1]
  Potency: inactive
[2]
  Potency: inactive

## C=CC(C)(CCC=C(C)C)OC(=O)/C=C/c1ccccc1 (stereo not given)
[1]
  Potency: 31.7 µM (active)
[2]
  Potency: inactive

## O=S(=O)(O)CCCN1CCOCC1
[1]
  Potency: inactive
[2]
  Potency: inactive
[3]
  Potency: inactive

## O=Cc1ccc(F)cc1
[1]
  Potency: inactive
[2]
  Potency: inactive
[3]
  Potency: inactive

## O=C1C=CC(=O)N1c1ccccc1
[1]
  Potency: 20 µM (active)
[2]
  Potency: 49 µM (active)

## O=C(Nc1ccc(Cl)c(Cl)c1)c1cc(Cl)cc(Cl)c1O
[1]
  Potency: 20 µM (active)
[2]
  Potency: inactive
[3]
  Potency: 17.8 µM (active)

## CCCCCCCCCCCCCC[n+]1ccccc1
[1]
  Potency: 71 µM (active)
[2]
  Potency: 5.49 µM (active)

## CCCSS/C(CCO)=C(\C)N(C=O)Cc1cnc(C)nc1N
[1]
  Potency: inactive
[2]
  Potency: 12 µM (active)

## C=CCCCCCCC=C
[2]
  Potency: inactive

## CCCCCCCC/C=C/CCCOC(C)=O
[2]
  Potency: inactive
[3]
  Potency: inactive

## Cc1cc(C)c(C=O)c(C)c1
[1]
  Potency: inactive
[2]
  Potency: inactive
[3]
  Potency: inactive

## O=C1NCN(c2ccccc2)C12CCN(CCCC(c1ccc(F)cc1)c1ccc(F)cc1)CC2
[1]
  Potency: inactive
[2]
  Potency: 0.19 µM (active)
[3]
  Potency: inactive
